Source: PubChem BioAssay AID1851 (National Center for Advancing Translational Sciences (NCATS), 2009)
The whole screen tested about 16,000 compounds, of which about 5,800 (36%) were called active. Inconclusive results (about 23%) are left out. The call rests on the fitted dose curve; in most records, active means well fitted curve in the direction sought with a large enough effect; inconclusive means small, poorly fitted or top-dose-only effect, or effect the other way; inactive means no such curve, though single readings can be large or run the other way. Some of the results follow.

What follows are compounds tested against Cytochrome P450 2C19 (Homo sapiens) (UniProt P33261) (assay: Cytochrome panel assay with activity outcomes). Settings: recombinant CYP, pro-luciferin dealkylation, luminescence, p450-cyp2c19; series mostly up to 57.1 µM; activity, negative = inhibition: at the top concentration.
Cytochrome P450 2C19 (Homo sapiens), sequence (P33261 whole entry, looked up): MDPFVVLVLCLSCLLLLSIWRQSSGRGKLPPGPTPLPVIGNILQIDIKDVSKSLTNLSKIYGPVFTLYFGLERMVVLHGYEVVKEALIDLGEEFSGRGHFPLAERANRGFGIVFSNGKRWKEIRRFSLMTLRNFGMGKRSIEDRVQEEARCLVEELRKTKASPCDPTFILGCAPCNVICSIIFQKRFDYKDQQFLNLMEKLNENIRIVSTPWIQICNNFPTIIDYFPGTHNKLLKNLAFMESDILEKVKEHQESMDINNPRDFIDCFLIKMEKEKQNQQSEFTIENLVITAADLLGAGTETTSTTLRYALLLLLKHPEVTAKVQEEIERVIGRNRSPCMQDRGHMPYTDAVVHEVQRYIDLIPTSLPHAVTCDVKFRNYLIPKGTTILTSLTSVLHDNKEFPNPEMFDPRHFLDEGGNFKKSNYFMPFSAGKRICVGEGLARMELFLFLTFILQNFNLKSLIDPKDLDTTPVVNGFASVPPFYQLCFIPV
On the % scale 0 is the no-effect control and ±100 the full control effect.

SMILES	AC50	activity, negative = inhibition
C[C@@]12CC3CC(N)(C1)C[C@@](C)(C3)C2	–	-6.2% [at 25.6 µM] (inactive)
COCCNc1nc(-c2ccccc2C(F)(F)F)nc2ccccc12	20 µM (active)	–
C[C@@H](C(=O)Nc1ccc2ccccc2c1)[C@@H]1C[C@@]1(C)[C@@H](N)c1ccccc1	–	-33.6% (inactive)
COc1cc(-c2nnc(SC/C=C/c3ccccc3)n2N)cc(OC)c1OC	15.8 µM (active)	–
O=C(Cn1c(C(F)(F)F)nc2ccccc21)c1ccccc1	3.98 µM (active)	–
Cn1c(C(=O)O)c(CC(=O)NCc2cccnc2)c2ccccc21	–	4.63% (inactive)
N#CCCn1c(=O)cnc2cnc(Oc3ccccc3)nc21	–	-18.7% (inactive)
COc1ccc(-c2noc(N(C)CC(=O)Nc3cccc(C(F)(F)F)c3)n2)cc1	4.47 µM (active)	–
O[C@]1(c2ccccc2)c2ccccc2NC2=NCCN21	–	36.2% [at 11.4 µM] (inactive)
COC(=O)c1ccccc1NC(=O)C1CCN(C(=O)c2ccc(OC)cc2)CC1	14.1 µM (active)	–
Clc1cc2c(c(CSC3=NCN(CC4CC4)CN3)c1)OCOC2	–	10.2% [at 11.4 µM] (inactive)
Cc1cc(C2C(C#N)=C(N)OC3=C2C(=O)CC(C)(C)C3)c(C)s1 (stereo not given)	4.47 µM (active)	–
CCOC(=O)c1cc(C#N)c(Oc2ccccc2OC)nc1-c1ccccc1	6.31 µM (active)	–
O=C(CCS(=O)(=O)c1cccc2nsnc12)NC1CCCCC1	11.2 µM (active)	–
c1cncc(CNc2ccnc(-c3ccc4c(c3)OCO4)n2)c1	5.01 µM (active)	–
O=C1c2ccccc2NC(c2ccc3c(c2)OCO3)N1O (stereo not given)	10 µM (active)	–
OCCN(C=NC1=NN(c2cccc(C(F)(F)F)c2)CC1)CCO	–	1.91% (inactive)
CN(C)CCCN1c2ccccc2Sc2cnccc21	–	34.5% [at 11.4 µM] (inactive)
Cc1ccc(S(=O)(=O)Oc2ccc(C3C4=C(CCCC4=O)OC4=C3C(=O)CCC4)cc2)cc1	4.47 µM (active)	–
CCNc1ncc2nc(-c3cn(C)c4ccccc34)c(=O)n(-c3ccccc3)c2n1	–	-27.1% (inactive)
Cc1cc2ccc(OC(=O)c3ccc(N=C(N)N)cc3)cc2oc1=O	–	13.8% [at 11.4 µM] (inactive)
COc1ccc(N=C2S/C(=C\c3ccc(C)s3)C(=O)N2CC(C)C)cc1	–	-27% (inactive)
COc1ccccc1N1CCN(Cc2cc(=O)n3ccsc3n2)CC1	17.8 µM (active)	–
CN(CC[C@@H](Oc1ccc(-c2ccccc2)cc1)c1ccc(F)cc1)CC(=O)O	6.31 µM (active)	–
CC(C)(SCc1ccccc1)[C@H](N)C(=O)O	–	1.45% [at 11.4 µM] (inactive)

SMILES	AC50	activity, negative = inhibition
Cn1c(=O)[nH]c(=O)c2c1nc(CN(Cc1ccccc1)Cc1ccccc1)n2CCN1CCOCC1	14.1 µM (active)	–
CCOC(=O)c1ccc(Cl)c(NC(=O)c2ccc(-c3ccccc3)cc2)c1	–	-23.7% (inactive)
O=C1N/C(=C\c2ccc(N3CCOCC3)c(F)c2)C(=O)N1Cc1ccccc1	14.1 µM (active)	–
CCOC(=O)N/N=C1/C[C@@H](O)[C@@H](O)[C@@H]2[C@@H]3C(=O)N(Cc4ccc5c(c4)OCO5)C(=O)[C@H]3CC[C@@H]12	–	4.88% [at 11.4 µM] (inactive)
NS(=O)(=O)Cc1noc2ccccc12	–	-11.9% (inactive)
N=C(N)SCCN	–	-22.8% (inactive)
Cc1[nH]n(-c2ccccc2)c(=O)c1CCOC(=O)c1cccc(C(F)(F)F)c1	3.55 µM (active)	–
Cc1cnc(CNc2ccnc(-c3cccnc3)n2)cn1	–	-6.65% (inactive)
Cc1cc2nc(-c3ccc(SCC(=O)N4CCc5ccccc54)nc3)[nH]c2cc1C	3.98 µM (active)	–
Cn1cccc1C(=O)N1CCC2(CC1)CN(Cc1ccc(C#N)cc1)C2	–	41.3% (inactive)
CCNc1ncc2nc(-c3ccc(Cl)cc3)c(=O)n(Cc3cccc(OC)c3)c2n1	–	11.2% (inactive)
Cn1c(Sc2ccc(-c3cccnc3)n2C)ccc1-c1cccnc1	1 µM (active)	–
Cc1cc(C(C)(C)CC(C)(C)C)ccc1OCCOCC[N+](C)(C)Cc1ccccc1	–	-43.6% [at 25.6 µM] (inactive)
Cc1cc(C(F)(F)F)n2nc(-c3cnn(C)c3C(F)(F)F)c(Cl)c2n1	1.78 µM (active)	–
C[C@H]1[C@H](C)OC(=O)C[C@H](O)C[C@H](O)C[C@H](O)CC[C@H](O)[C@H](O)CC(=O)C[C@H](O)[C@H](C(=O)O)[C@H](O)C[C@H](O[C@@H]2O[C@@H](C)[C@H](O)[C@@H](N)[C@@H]2O)C=CC=CC=CC=CCCC=CC=C[C@@](C)(O)[C@H]1O	–	33.3% [at 11.4 µM] (inactive)
CCNC(=O)c1ccc(-n2nc(C)cc2-c2ccccc2)cc1	11.2 µM (active)	–
COCCCNC(=O)c1c(N)n(/N=C/c2ccccn2)c2nc3ccccc3nc12	10 µM (active)	–
Cc1cnc(CNc2cc(-c3cccc(C#N)c3)ncn2)cn1	–	-15.2% (inactive)
CCOC(=O)CC(NC(=O)c1ccc(C)cc1)c1ccc(C)cc1 (stereo not given)	14.1 µM (active)	–
COCCn1c(=O)c(-c2cc(F)cc(F)c2)nc2cncnc21	–	-22% (inactive)
CC(C)(C)N1C(=O)[C@H]2[C@@H]3[C@H](O)[C@H](O)CC(=O)[C@H]3CC[C@H]2C1=O	–	-4.03% [at 11.4 µM] (inactive)
Oc1ccc(/C=N/NC(=S)NCc2ccco2)cc1	10 µM (active)	–
CC(=O)N1CCC2(CCN(Cc3nccs3)CC2)CC1	–	-44.8% (inactive)
C=CCNC(=S)N1CCN(c2ncc3c(=O)c(C(=O)O)cn(CC)c3n2)CC1	–	-24.5% (inactive)
CCOc1c2ccc(C(=O)NCc3ccco3)cc2nn1CC	–	-25.6% (inactive)

SMILES	AC50	activity, negative = inhibition
CN(C)c1ncc2nc(-c3ccc(F)cc3)c(=O)n(Cc3cccs3)c2n1	–	4.17% (inactive)
N#CCCn1c(=O)c(-c2ccccc2)nc2cnc(Nc3ccccc3)nc21	–	-8.35% (inactive)
COc1cccc(-c2[nH]nc3c2C(c2ccc(C)o2)C(C#N)=C(N)O3)c1 (stereo not given)	1.78 µM (active)	–
O=C(Nc1cc(C(F)(F)F)ccc1N1CCCCC1)c1ccc(Br)o1	11.2 µM (active)	–
CCNC(=O)c1ccc(-n2nc(C(F)(F)F)c3c2CCCC3)cc1	5.62 µM (active)	–
O=c1c(-c2ccccc2)nc2cnc(N3CCOCC3)nc2n1Cc1cccs1	–	-32.2% (inactive)
CC(=O)NC(NC(C)=O)c1ccc(Br)cc1	–	-22.4% (inactive)
CCC/C=C(\CCC)C(NS(=O)(=O)c1ccc(-c2ccccc2)cc1)c1ccc(C(=O)OC)cc1 (stereo not given)	1.26 µM (active)	–
Cc1c(-c2ccc(F)cc2)nc(N)c(C#N)c1-c1cccs1	4.47 µM (active)	–
CC1CN(C(=O)CN2C(=O)NC3(CCCCCC3)C2=O)CC(C)O1 (stereo not given)	–	-25.4% (inactive)
N[C@@H](Cc1ncccn1)C(=O)O	–	1.66% [at 11.4 µM] (inactive)
C=CCN=C1CC(C)(C)CC(=O)/C1=C(/O)CCC(=O)OC	14.1 µM (active)	–
Clc1ccccc1CSc1nnc(/C=C/c2ccccc2)o1	6.31 µM (active)	–
Cc1nn(CC(=O)NCCN2CCOCC2)c(C)c1[N+](=O)[O-]	–	7.17% (inactive)
CNc1nc(-c2ccccc2CN(C)C)nc2ccccc12	inactive	–
COc1ccccc1N1CCN(CCCCNC(=O)c2ccc(-c3ccc(C(C)=O)cc3)cc2)CC1	15.8 µM (active)	–
Nc1ncc(-c2ccccc2)n1CC1CCCO1 (stereo not given)	5.62 µM (active)	–
CCOC(=O)c1nc(N)sc1C(=O)OCC	–	24.2% (inactive)
COC(=O)[C@@]1(Cc2ccc(OC)cc2)[C@H]2c3cc(C(=O)N4CCCC4)n(CCn4cc([N+](=O)[O-])nc4C)c3C[C@H]2CN1C(=O)c1ccccc1	–	-20% (inactive)
C[C@@H](C(=O)Nc1ccc2ccccc2c1)[C@@H]1C[C@@]1(C)[C@@H](NC(=O)c1ccncc1Cl)c1ccccc1	–	-38.4% (inactive)
Cc1nc(N2CCOCC2)nc(N2CCN(c3ccccc3)CC2)c1[N+](=O)[O-]	2.24 µM (active)	–
Cc1ccccc1-c1cncnc1NC1CCNCC1	–	2.18% (inactive)
NS(=O)(=O)c1cc(C(=O)O)c(O)c2ccccc12	–	-24.4% [at 11.4 µM] (inactive)
COC(=O)c1nn(-c2cccc(C(F)(F)F)c2)c(=O)cc1Sc1ccccn1	5.62 µM (active)	–
CC1CCCN(C/C=C/c2ccccc2[N+](=O)[O-])C1 (stereo not given)	8.91 µM (active)	–

SMILES	AC50	activity, negative = inhibition
COC(=O)N1CCC[C@@]2(CCN(c3ncccn3)C2)C1	–	3.42% (inactive)
COc1ccc(-n2c(-c3cnccn3)n[nH]c2=S)cc1	–	-4.23% (inactive)
COCCNc1cc(-c2ccccc2C(F)(F)F)ncn1	7.94 µM (active)	–
CCOC(=O)c1c(-c2ccccc2)csc1NC(=O)c1cccc(N2C(=O)CCC2=O)c1	3.55 µM (active)	–
O=[N+]([O-])c1ccc(N2CCN(CCOc3nonc3-c3ccccc3)CC2)c(Cl)c1	4.47 µM (active)	–
O=C(c1cccc(F)c1)N1CCC[C@@]2(CCN(C(c3ccccc3)c3ccccc3)C2)C1	–	10.6% (inactive)
Cc1cc(C(=O)Nc2ccc(N3CCOCC3)cc2)c2ccccc2n1	–	-16.6% (inactive)
C#CCSc1nnc(-c2sc3ccccc3c2Cl)o1	–	-28.6% (inactive)
COc1ccc2[nH]c(-c3ccccc3)c(CCNC(C)=O)c2c1	7.94 µM (active)	–
CC(=O)N[C@@H](c1ccccc1)[C@]1(C)C[C@H]1[C@@H](C)C(=O)Nc1ccc2ccccc2c1	0.398 µM (active)	–
C[C@@H]1CCN=C(N)S1	inactive	–
CCCCOc1ccc(C(=O)N/C(=C\c2ccc(OC)cc2)C(=O)OCc2ccco2)cc1	3.98 µM (active)	–
O=C(Nc1ccccc1)N1CCCC2(CCN(C(=O)c3ccco3)CC2)C1	–	-38.7% (inactive)
O=c1c(-c2ccc(F)cc2)nc2cnc(Nc3ccccc3)nc2n1Cc1cccs1	–	-8.61% (inactive)
Cc1ccccc1-c1cc(Nc2ccc(F)cc2)ncn1	0.631 µM (active)	–
COc1ccc(CNC(=O)c2csc(Cc3ccc(Cl)cc3)n2)cc1	2.51 µM (active)	–
COc1cc(OC)c(NC(=S)Nc2cccc(C(C)=O)c2)cc1Cl	3.16 µM (active)	–
COCCNc1ncnc2ccc(-c3ccc(C(=O)N(C)C)cc3)cc12	–	6.62% (inactive)
CC(=O)N1CCN(c2nc(C)nc3sc4c(c23)CCC(C)C4)CC1 (stereo not given)	4.47 µM (active)	–
CC1(C)OC(=O)C(=CNCC(O)c2ccccc2)C(=O)O1 (stereo not given)	11.2 µM (active)	–
CC(C)(C)c1nc(SCC(=O)Nc2ccc3c(c2)OCCO3)c2ccccc2n1	1.78 µM (active)	–
COc1ccccc1CNc1ccnc(-c2c(C)noc2C)n1	1 µM (active)	–
CCOc1ccc(N2C(=O)C3C4C=CC(CC4)C3C2=O)c([N+](=O)[O-])c1 (stereo not given)	3.98 µM (active)	–
CC1Cc2ccccc2N1C(=O)CN1C(=O)COc2ccccc21 (stereo not given)	3.16 µM (active)	–
COC(=O)CSc1ccc(C#N)c(SCC(=O)OC)c1	11.2 µM (active)	–
